# Compound activity as filed in PubChem BioAssay.
# The full list was thinned out, with hits kept by preference.
# PDI inh: inhibitors of human PDI, primary screen, biochemical, turbidity, single point, plate reader. inhibition, % at 10 µM. 350,000 compounds, 0.052% hits. AID 588391, 2011. PDI insulin aggregation turbidity, A650, 90 min;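 active = mean inhibition across replicates of 30% or more, whatever share of single replicates reach that level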
# ERp5 inh: inhibitors of ERp5-driven insulin aggregation, primary screen, biochemical, turbidity, absorbance 650 nm, single point. Protein disulfide-isomerase A6 (Homo sapiens), Q15084. 90 min. inhibition, % at 9.99 µM. 350,000 compounds, 0.05% hits;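 active = mean replicate inhibition above about 25%, with every replicate also reaching it, limit read from the data, passing the limit was not always enough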
# ALR inh: inhibitors of human ALR sulfhydryl oxidase, primary screen, biochemical, H2O2 detection, HRP-luminol luminescence, single point; FAD-linked sulfhydryl oxidase ALR (Homo sapiens), P55789; purified ALR, DTT oxidation; inhibition, % (no concentration beside the values); 290,000 compounds, 3.8% hits; AID 485317, 2010;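 active = mean replicate inhibition above about 79%, with every replicate also reaching it, limit read from the data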
# Target sequence (P55789 whole entry, looked up): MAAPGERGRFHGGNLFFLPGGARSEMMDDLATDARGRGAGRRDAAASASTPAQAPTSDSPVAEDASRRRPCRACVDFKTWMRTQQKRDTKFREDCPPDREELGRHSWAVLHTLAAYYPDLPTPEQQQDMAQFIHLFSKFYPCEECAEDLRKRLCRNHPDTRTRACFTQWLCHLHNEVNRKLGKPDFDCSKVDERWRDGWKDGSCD
# PglD inh: C. jejuni PglD acetyltransferase inhibitors, primary screen, biochemical, DTNB colorimetric, single point | inhibition, % at 12.5 µM | AID 602405, 2012 | UDP-N-acetylbacillosamine N-acetyltransferase PglD (Campylobacter jejuni) | purified PglD enzyme, DTNB colorimetric CoA detection | 360,000 compounds, 0.098% hits; in the data active = inhibition above about 16%, passing the limit was not always enough
# CendR NRP1 mod: modulators of CendR peptide binding to NRP-1, primary screen, biochemical, fluorescence polarization, uHTS | inhibition, % at 25 µM | 360,000 compounds, 0.85% hits | FAM-RPARPAR peptide binding to NRP-1 | AID 602438, 2012 | Neuropilin-1 (Homo sapiens), O14786;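 active = inhibition or corrected inhibition above about 18%, plus a signal ratio from 0.5 to 1.5, limit read from the data, passing the limit was not always enough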
# ARNT-TACC3 inh: disruptors of ARNT/TACC3 protein interaction, primary screen, biochemical, AlphaScreen, single concentration; AlphaScreen His-ARNT PAS-B/GST-TACC3 binding, luminescence; TACC3 fragment carries E629A point mutation; 390,000 compounds, 0.66% hits; Transforming acidic coiled-coil-containing protein 3 (Homo sapiens), Q9Y6A5; inhibition, % at 9.99 µM;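 active = mean inhibition of replicates at least 50% and at least half of replicates each reaching 50%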;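 note: 0% = complete ARNT plus TACC3 wells and 100% = ARNT alone without TACC3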
# An asterisk follows results filed as active; ? = inconclusive; · = no result shown; ! = repeats disagree.
SMILES,PDI inh,ERp5 inh,ALR inh,PglD inh,CendR NRP1 mod,ARNT-TACC3 inh
CCN1C(=O)CC(NNC(=O)c2ccccc2)C1=O (stereo unspecified),-5,3,-11,·,3,-3
O=C1NC(c2ccccc2)CCO1 (stereo unspecified),2,-2,4,1,-7,10
COc1ccc2cc(C3C(C#N)=C(N)OC(C)=C3C(C)=O)c(Cl)nc2c1 (stereo unspecified),9,-1,96*,·,6,-4
COCCNC(=O)c1onc(CSc2ccc(Cl)cc2)c1C(=O)O,4,-2,-6,-1,1,15
Cn1cnnc1SCC(=O)Nc1ccccc1,8,4,-15,0,5,-5
COc1ccc(C(=O)NCCNC(=O)c2cnccn2)cc1OC,13,6,-1,3,5,7
Cc1occc1C(=O)Nc1cccc(Cl)c1Cl,5,-3,3,-8,29*,-2
CCN(CC)c1ccc(NC(=O)CCCCCN2C(=O)c3ccccc3C2=O)cc1,4,·,99*,·,19,-1
Nc1ccc2nc(-c3ccc(N)c(Cl)c3)[nH]c2c1,-10,·,99*,·,-7,1
O=C(Nc1ccccc1C(=O)N/N=C/c1ccccc1)c1ccco1,-14,1,-11,-4,-1,5
C/C(CC1CC(COCC(C)C)OC1=O)=N\Nc1nc(-c2ccccc2)cs1 (stereo unspecified),5,·,98*,-2,-3,8
O=C(N/N=C/c1ccc(O)cc1)c1csc2ccccc12,-3,·,98*,-1,-2,9
COC1=C(Nc2ccc(OC)cc2)C(=O)c2ccccc2C1=O,-6,·,26,·,-1,53*
Cc1cccc(-c2nc(CSCC(=O)N3CCN(Cc4ccc5c(c4)OCO5)CC3)c(C)o2)c1,8,·,98*,-1,-3,9
CCN(CC)c1ccc(-n2c(C)cc(C=O)c2C)cc1,-3,·,98*,6,20,5
COc1cc(/C=N/NC(=O)C2C3CCCCC32C)cc(Br)c1O (stereo unspecified),-2,·,86*,6,2,8
C[C@@H]1CCCCO[C@@H](CN(C)C(=O)c2ccncc2)[C@@H](C)CN([C@@H](C)CO)C(=O)c2cc(NC(=O)C3CCCCC3)ccc2O1,·,-2,·,2,·,-2
COCCNC(=O)c1ccc(CSc2nc3ccccc3s2)cc1,3,-1,99*,0,5,2
CN(C)c1ccc(C2Nc3ccccc3C(=O)N2CCCN2CCOCC2)cc1 (stereo unspecified),4,-8,99*,10,5,-6
C[C@@H]1CN([C@H](C)CO)C(=O)Cc2cc(NC(=O)c3ccncc3)ccc2O[C@H]1CN(C)Cc1ccncc1,·,-1,·,0,·,-6
CCCOP(=O)(OCCC)C1(Nc2ccc(C)cc2)CCCCC1,4,·,93*,·,9,-1
O=C(CN1CCOCC1)NC[C@@H]1[C@@H](c2ccccc2)[C@@H](CO)N1CC1CC1,·,3,·,·,·,·
CN=c1scc(-c2cccs2)n1/N=C/c1ccc(O)c(O)c1O,3,3,99*,·,-5,60*
O=C(Oc1c(CN2CCOCC2)cc(Cl)c2cccnc12)c1ccccc1F,-5,1,·,·,-11,66*
CO[C@H]1CN(C)C(=O)c2cc(NC(=O)c3ccccc3)ccc2OC[C@H](C)N(CC2CC2)C[C@H]1C,·,·,·,5,·,-8
SMILES,PDI inh,ERp5 inh,ALR inh,PglD inh,CendR NRP1 mod,ARNT-TACC3 inh
Cc1c(Cl)cccc1NC(=O)CSc1sc2c(O)cc(=O)[nH]c2c1C#N,-2,5,?,-4,-17,-12
Cc1ccccc1N/C(SCc1ccc(Cl)cc1)=C(/C#N)C(=O)NCc1ccco1,0,·,53,3,-7,-3
O=C(O)c1cc([N+](=O)[O-])c(Sc2nc3ccccc3[nH]2)c([N+](=O)[O-])c1,-1,7,85*,-6,-3,7
CC(C)(C)c1cc[n+](C2=C([O-])c3ccccc3C(=O)/C2=N\S(=O)(=O)c2cccs2)cc1,0,-1,-25,-13,31*,·
COc1ccc(NC(=O)N(C)C[C@H]2Oc3ccc(NC(=O)Nc4ccc5c(c4)OCO5)cc3C(=O)N([C@@H](C)CO)C[C@@H]2C)cc1,·,1,·,-5,·,-1
O=C(Cc1ccc(Br)cc1)N1CCN(c2ccccc2)CC1,-1,·,98*,0,3,0
Cc1nc(C#N)c(N/N=C/c2cccc(Cl)c2)o1,3,6,97*,2,-6,6
O=c1c(OC2OC(CO)C(O)C(O)C2OC2OC(CO)C(O)C(O)C2O)c(-c2ccc(O)cc2)oc2cc(O)cc(O)c12 (stereo unspecified),·,-1,23,4,6,-4
C[C@@H]1CCCCO[C@H](CN(C)C(=O)Nc2ccc3c(c2)OCO3)[C@H](C)CN([C@H](C)CO)C(=O)c2cc(NC(=O)c3ccccc3)ccc2O1,·,1,·,-4,·,-1
CCC(=O)N[C@H]1C=C[C@H](CC(=O)NCCN2CCCCC2)O[C@H]1CO,·,5,·,6,·,-2
COc1ccc(S(=O)(=O)N2CCN(Cc3cccc(F)c3)CC2)cc1,0,-2,-14,·,7,-19
N#Cc1cccc(-c2ccc([C@@H]3[C@@H](CO)N4CCCCN(C(=O)Nc5ccccc5)C[C@@H]34)cc2)c1,·,-2,·,-4,·,5
Cc1ccc(NC2CCCN(C(=O)CCN3CCCCO3)C2)cc1C (stereo unspecified),-6,6,98*,1,-9,3
NC(=S)NNC(=O)Nc1ccc(Cl)c(Cl)c1,11,·,94*,·,-13,1
CC1(C)CC(=O)c2cc(C(=O)NCc3ccco3)c(=O)n(-c3ccccc3)c2C1,-5,·,-2,1,4,-4
CCN(CC)CC(=O)Nc1ccc2c(c1)N(C(=O)CN(CC)CC)c1ccccc1CC2,1,-1,-12,1,-2,9
C[C@@H](NC(=O)C[C@@H]1C=C[C@H](NC(=O)Cc2ccccn2)[C@@H](CO)O1)c1ccccc1,·,8,·,5,·,0
Cc1ccc(Oc2ccc(C(=O)NC3CCSC3=O)cn2)cc1 (stereo unspecified),17,·,99*,-9,0,-8
O=C(O)CCC(=O)Nc1ccc(C(=O)OCC(=O)c2ccc(Cl)cc2Cl)cc1,-9,4,96*,·,13,-4
CC(C)CC(NS(=O)(=O)c1ccccc1)C(=O)O (stereo unspecified),0,·,-5,·,14,-1
